In the library only some 7.5% were active in any assay of this set; here they are far more common.
FLuc modulator – inhibits or activates purified firefly luciferase, miR-21 counter-screen; Potency, µM (top dose mostly 57.5 µM), without a hit: at the top dose activity change, negative = inhibition, most hits filed as inhibitors; P08659; hit rate 6.9% among 360,000; AID 588342; purified FLuc, Km substrates, luminescence inhibition;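 also: plate controls were vehicle for no effect and reference inhibitor for full effect; nearly all actives have a fitted effect of over 55% in size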
Target sequence (P08659 whole entry, looked up): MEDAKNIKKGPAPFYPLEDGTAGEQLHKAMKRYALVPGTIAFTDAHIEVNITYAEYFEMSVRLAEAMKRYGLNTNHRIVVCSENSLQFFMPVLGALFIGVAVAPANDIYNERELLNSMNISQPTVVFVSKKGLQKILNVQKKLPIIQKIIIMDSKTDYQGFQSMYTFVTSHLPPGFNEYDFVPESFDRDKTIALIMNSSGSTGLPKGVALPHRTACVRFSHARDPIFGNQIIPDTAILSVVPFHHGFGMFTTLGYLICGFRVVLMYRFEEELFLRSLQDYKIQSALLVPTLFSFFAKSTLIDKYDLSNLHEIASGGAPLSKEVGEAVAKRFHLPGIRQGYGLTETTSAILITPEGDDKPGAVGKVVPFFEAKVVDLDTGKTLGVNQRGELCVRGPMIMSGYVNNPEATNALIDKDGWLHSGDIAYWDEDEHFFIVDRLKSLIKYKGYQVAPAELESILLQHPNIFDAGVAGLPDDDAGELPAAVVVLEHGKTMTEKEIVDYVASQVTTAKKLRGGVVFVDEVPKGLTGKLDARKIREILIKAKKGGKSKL
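Biochemical qHTS of compounds, final roughly 60 µM downward over six points, against 10 nM purified firefly luciferase using Km concentrations of substrates (10 uM D-luciferin, 10 uM ATP) in Tris acetate pH 7.5 buffer; luminescence output.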
ELG1 genotoxic – induces genotoxicity in HEK293T cells with luciferase-tagged ELG1; HEK293T ELG1-luciferase reporter, luminescence, 16 h; Potency, µM (series often up to 46 µM), without a hit: top-dose activity change, positive = activation, usual class: activators; hit rate 1.3% among 330,000; also: % of control where 0% means no effect; nearly all actives have a fitted effect of over 60% in size
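Cells (2,000/well) expressing the ELG1-luciferase fusion are dosed by pin tool and kept 16 hr at 37 °C, 5% CO2. Signal comes from ONE-Glo luciferase reagent after 30 min at room temperature.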
NPC1 prom act – activates the NPC1 promoter | Huh7 NPC1 promoter luciferase reporter, 24 h | Potency, µM (highest dose often 9.22 µM), for the others: top-dose activation, usual class: activators | hit rate 2.4% among 320,000 | AID 485313; also: % of control where 0% means no effect; nearly all actives have a fitted effect of over 60% in size
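Quantitative HTS used a cell-based reporter: Huh7 cells stably bearing the NPC1 promoter upstream of luciferase were treated with compounds for 24 h, and promoter activation was read as luminescence.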
Rab9 promoter act – Rab9 promoter activation | Potency, µM (highest dose often 9.22 µM), without a hit: at the highest dose activation, negative = inhibition, usual class: activators | Huh7 Rab9 promoter-luciferase reporter, luminescence, 24 h | hit rate 2.8% among 320,000; also: % of control where 0% means no effect; nearly all actives have a fitted effect of over 60% in size
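Using Huh7 cells stably transfected with Rab9 promoter–luciferase, compounds were incubated 24 h at 37 °C, 5% CO2; luciferase luminescence was read 10 min after reagent addition.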
SMN2 splice up – increases expression of the SMN2 splice variant | HEK293 SMN2-luciferase splicing reporter, luminescence, 30-36 h | Potency, µM (series often up to 46.1 µM), without a hit: at the top dose activity change, positive = activation, actives largely listed as activators | hit rate 2.8% among 210,000 | AID 1458; also: % of control where 0% means no effect; nearly all actives have a fitted effect of over 55% in size
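HEK293 cells carry an SMN2 […]–luciferase reporter in which exon 7 inclusion puts luciferase in frame. Cells were plated 10-12 h before compound addition, then incubated 30-36 h at 37C. ONE-Glo luminescence was read; sodium butyrate at 4.5 mM final served as control.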
KinaseGlo FLuc – counter-screen: inhibitors of Kinase-Glo firefly luciferase | Potency, µM (series often up to 38.3 µM), for inactives: top-dose activity change, negative = inhibition, usual class: inhibitors | AID 1379 | hit rate 0.28% among 200,000 | Kinase-Glo luciferase, ATP luminescence, 8 min; also: % is scaled to controls: 0 for no effect and ±100 for the full control effect; nearly all actives have a fitted effect of over 60% in size
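Luminescence was the read-out, taken after 8-minute incubation at ambient temperature. Luciferase turned over luciferin with 10 uM ATP in imidazole pH 7.2 buffer containing KCl, MgCl2, Tween 20 and BSA.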
Starred values were filed as active, the others as inactive; ? = inconclusive; . = no result given; [ ] = another dose, or the depositor's remark. Calls follow the shape of the dose curve; as a rule, active = well fitted curve in the direction sought with a large enough effect; inconclusive = small, poorly fitted or top-dose-only effect, or another doubt; inactive = no such curve, though single readings can be large; an effect the other way counts as inactive or inconclusive. Potency is read from the fitted curve at half-maximal effect.

SMILES	FLuc modulator	ELG1 genotoxic	NPC1 prom act	Rab9 promoter act	SMN2 splice up	KinaseGlo FLuc
Cc1ccc(NC(=O)c2ccc3c(c2)OCCO3)nc1	1.35µM*	?	0.631µM*	0.355µM*	.	.
COC(=O)c1ccc(Cn2nc(-c3cc(C)ccc3C)ccc2=O)cc1	1.9%	-1.1%	-6.8%	-7.9%	.	.
Nc1nc(-c2ccc3c(c2)CCC(=O)N3)cs1	?	?	7.7%	27.6%	?	-14.6%
O=C(Nc1nc(-c2ccccc2)cs1)c1ccccc1F	16.9µM*	?	?	3.55µM*	.	.
CCC(C)N1CC(O)=C(c2nc3ccccc3[nH]2)C1=N (stereo not given)	16.9µM*	?	?	?	-5.8%	1.8%
CCC(=O)N/N=c1/sc2ccccc2n1C	1.8%	-1.0%	-0.9%	-3.6%	7.3%	0.0%
CC(C)CNC(=O)COC(=O)c1c2c(nc3ccccc13)/C(=C/c1cccs1)CC2	5.36µM*	-11.0%	-29.5%	-7.1%	.	.
COc1ccc2oc(C(=O)NCCN3CCOCC3)c(C)c2c1OC	15.1µM*	10.3µM*	2µM*	2.24µM*	.	.
CCC(=O)Nc1sc2c(c1C(=O)Nc1ccc(Br)cc1)CCCCC2	3.0%	.	.	.	-5.1%	.
O=C(/C=C/c1ccc2c(c1)OCO2)Nc1ccc(Cl)cn1	1.9µM*	2.06µM*	1.12µM*	0.562µM*	10µM*	-0.9%
CN(C)S(=O)(=O)c1cccc(NC(=O)COC(=O)CNC(=O)c2ccccc2F)c1	-15.2%	4.5%	1.7%	-2.5%	.	.
Oc1cccc(/C=N/Nc2nn3cnnc3c3ccccc23)c1	8.49µM*	-2.6%	15.0%	8.9%	.	.
Cc1cc(C(=O)CSc2nnc(-c3ccco3)o2)c(C)n1-c1ccc2c(c1)OCCO2	-15.5%	-1.2%	-3.2%	-10.1%	-71.3%	12.2%
CC(C)/C=C/C(=O)N1CCCC(N2CCN(c3ccccc3F)CC2)C1 (stereo not given)	4.3%	-7.7%	2.8%	-5.6%	.	.
COc1ccc(-n2nc3ccc(NS(C)(=O)=O)cc3n2)cc1Cl	3.38µM*	16.4µM*	?	25.5%	25.4%	-0.4%
CCc1nn(CC(=O)Nc2cccc(C(C)=O)c2)c(=O)c2cc3sccc3n12	?	.	.	.	-8.9%	.
O=C(COC(=O)c1c2c(nc3ccccc13)/C(=C/c1ccco1)CC2)NC1CCCC1	5.36µM*	-2.2%	18.8%	27.1%	27.7%	-6.1%
Cc1nc2cc(NC(=O)NCCCO)ccc2o1	-1.8%	3.4%	1.7%	-3.1%	.	-2.9%
CC(NC(=O)c1ccc(N)cc1)c1ccccc1 (stereo not given)	3.7%	0.4%	-4.1%	-1.9%	14.7%	-0.2%
Oc1ccc(/C=N/Nc2ncnc3c2ncn3Cc2ccccc2)cc1O	9.53µM*	?	-6.3%	2.3%	-1.6%	-3.1%
Cn1c(C(C#N)C(=O)c2ccco2)nc2ccccc21 (stereo not given)	16.9µM*	15.5%	-0.8%	6.6%	29.3%	-5.1%
Cc1cc(C)nc(N/N=C/c2ccccc2OCc2ccccc2)n1	?	-1.8%	-1.5%	0.8%	-1.7%	0.0%
COc1ccc2c(c1)Cc1sc(NC(=O)c3ccc(Cl)cc3)nc1-2	0.1%	.	.	.	-5.9%	.
CCOc1ccc(C(=O)Nc2cccc(C(=O)O)c2C)cc1Cl	3.38µM*	-10.2%	?	?	0.501µM*	-7.2%
COc1ccc(Cl)cc1NC(=O)CSc1ccc2nnc(CCNS(=O)(=O)c3ccccc3)n2n1	2.2%	.	.	.	.	.
SMILES	FLuc modulator	ELG1 genotoxic	NPC1 prom act	Rab9 promoter act	SMN2 splice up	KinaseGlo FLuc
CCCc1cc(=O)[nH]c(SCC(=O)Nc2sc3c(c2C(N)=O)CCCC3)n1	.	-0.3%	.	.	.	.
Nc1nc(-c2ccc3c(c2)CCO3)cs1	?	18.7%	17.8%	?	10µM*	-0.2%
CCOc1nc(-c2ccc(OC)cc2)ccc1-c1noc(-c2ccncc2)n1	3.1%	-0.9%	-4.2%	-5.8%	13.9%	-2.0%
Cc1cc(C)n(-c2ccc(C(=O)N3CCC(CO)(Cc4ccccc4)CC3)cc2)n1	-1.6%	-11.1%	-0.4%	-1.3%	.	4.1%
CC(C)c1ccc(-n2nc3ccc(N)cc3n2)cc1	0.151µM*	?	0.891µM*	0.447µM*	.	-11.2%
CCc1ccc(C(=O)c2cncc(Br)c2)cc1	16.9µM*	.	.	.	?	12.9%
O=C(Nc1nc2ccc(SC(F)F)cc2s1)c1ccc(NS(=O)(=O)c2ccc(F)c(F)c2)cc1	15.1µM*	-2.8%	13.4%	24.7%	-4.0%	2.8%
O=C(COc1ccccc1)Nc1ccc(Cl)cn1	19µM*	?	25.2%	?	.	-2.8%
O=C(N/N=C/c1ccc(N2CCOCC2)s1)c1ccccc1Br	?	4.7%	10.5%	26.1%	15.3%	-1.5%
COc1ccc([C@@H]2[C@@H](O)[C@H](O)[C@@H](C)N2C)cc1OC	.	.	.	.	9.1%	-0.5%
Cc1nc(CSc2ccc(Br)cc2)cs1	16.9µM*	11.5%	-1.4%	3.9%	.	.
CCCc1cc(=O)[nH]c(N/N=C/C=C\c2ccccc2)n1	-15.4%	-5.4%	-1.7%	6.8%	-15.7%	3.9%
O=C(Nc1ncccc1Cl)c1cc2ccccc2o1	5.36µM*	7.3µM*	2µM*	1.58µM*	.	.
COc1ccc(N2C(=O)c3ccccc3NC23CCCCC3)cc1	10.7µM*	?	2.82µM*	2.51µM*	12.6µM*	8.6%
O=C(NNc1nc2ccccc2s1)Nc1ccc(F)cc1	?	?	3.98µM*	3.16µM*	.	.
CCCCOc1ccc2ccccc2c1C=O	21.3µM*	12.1%	19.6%	20.0%	-0.6%	-6.9%
O=C(Nc1ccc(NC(=O)c2ccco2)nc1)c1ccco1	4.78µM*	4.3%	0.398µM*	0.316µM*	2.51µM*	-23.0%
O=C(Cc1ccccc1)N(Cc1cccnc1)c1nc2c(Cl)cccc2s1	-11.1%	.	.	.	.	.
CCCCN(C(=O)NC(=O)Nc1nc2ccc(OC)cc2s1)S(C)(=O)=O	23.9µM*	8.2µM*	?	?	22.4µM*	-24.8%
CCOC(=O)C1=C(CSc2nc(-c3ccccc3)ccc2C#N)OC(N)=C(C#N)C1c1ccc(OC)cc1 (stereo not given)	15.1µM*	?	-1.2%	-2.9%	-4.1%	2.1%
COc1cc(C(=O)Nc2cccc(S(=O)(=O)NCc3ccco3)c2)cc(OC)c1OC	1.1%	7.1%	-3.4%	-2.9%	.	.
COC(=O)N/N=C\c1ccccc1OC/C=C/c1ccccc1	16.9µM*	?	?	28.9%	.	.
O=C(NCCC1=CCCCC1)c1cnsn1	?	16.4µM*	26.8%	?	26.0%	-0.6%
CC(C)c1ccc(/C=C/C(=O)N2CCCCCC2)cc1	15.1µM*	?	14.5%	1.4%	-19.1%	3.9%
COC(=O)C(Cc1ccccc1)NC(=O)c1ccc(C)cc1 (stereo not given)	6.01µM*	-9.4%	-4.1%	4.7%	-7.5%	8.7%
CCOC(=O)Nc1nc(C)c(C(=O)c2ccc(Cl)cc2)s1	5.4%	-0.1%	-4.8%	2.1%	24.3%	16.0%
CCOC(=O)Cc1csc(NC(=O)/C=C/c2ccco2)n1	10.7µM*	-4.1%	16.2%	28.1%	.	.
CCC(C)c1ccc(NC(=O)CSc2nncn2N)cc1 (stereo not given)	?	?	16.2%	6.5%	-11.3%	-0.9%

Assay outcomes deposited in PubChem by National Center for Advancing Translational Sciences (NCATS).
